Source: PubChem BioAssay (National Center for Advancing Translational Sciences (NCATS))
Vaccinia mCherry – inhibitors of vaccinia virus infection (mCherry reporter signal); Vaccinia virus mCherry reporter infection, fluorescence; Potency, µM (highest dose often 36.5 µM), for the others: at the top dose activity change, negative = inhibition, usual class: inhibitors; actives 0.63% (n = 310,000); AID 720579; calls by dose curve; tested in A549 cells; further: potency means the concentration at half of the fitted maximal effect; on the % scale 0 is the no-effect control and ±100 the full control effect; nearly all actives have a fitted effect of over 35% in size
LASV entry inh – blocks Lassa virus binding to or entry into cells. Lassa virus pseudotype entry inhibition, cell reporter. Potency, µM (top dose mostly 37.9 µM), for inactives: at the highest dose activity change, negative = inhibition, actives largely listed as inhibitors. actives 1.2% (n = 300,000). AID 540256; calls by dose curve; tested in HEK293 cells; further: potency means the concentration at half of the fitted maximal effect; on the % scale 0 is the no-effect control and ±100 the full control effect; nearly all actives have a fitted effect of over 50% in size
Cycloheximide cs – counter-screen hit for Shiga toxin inhibitors, cycloheximide | AID 2314 | max response, % | actives 12% (n = 300,000) | cell reporter, cycloheximide protein synthesis inhibition counterscreen; in the data active means max response mostly above about 13%, no sharp cut-off; inactive means mostly below about 14%; further: read at 38.3 µM for the half of the compounds with a filed dose; 0% is about no effect
MARV entry inh – inhibitors of Marburg virus binding or cell entry | Marburg virus pseudotyped entry inhibition, cell reporter | Potency, µM (highest dose often 37.8 µM), for inactives: at the top dose activity change, negative = inhibition, hits mostly inhibitors | actives 1.8% (n = 300,000) | AID 540276; calls by dose curve; tested in HEK293 cells; further: potency means the concentration at half of the fitted maximal effect; on the % scale 0 is the no-effect control and ±100 the full control effect
VACV Venus inh – inhibitors of vaccinia virus (Venus reporter); Vaccinia virus Venus reporter expression, fluorescence; Potency, µM (series often up to 36.5 µM), for inactives: at the top dose activity change, negative = inhibition, actives largely listed as inhibitors; actives 0.46% (n = 330,000); AID 720580; calls by dose curve; tested in A549 cells; further: potency means the concentration at half of the fitted maximal effect; on the % scale 0 is the no-effect control and ±100 the full control effect; nearly all actives have a fitted effect of over 30% in size
Shiga toxin inh – Shiga toxin inhibition; AID 2315; Vero cells, Shiga toxin protein synthesis inhibition reporter; actives 9.2% (n = 290,000); inhibition, % at 38.7 µM; in the data active means inhibition mostly above about 28%, no sharp cut-off; inactive means mostly below about 43%; further: 0% is about no effect
An asterisk follows results filed as active; i = inactive; ? = inconclusive; . = not tested or not shown; [ ] = dose if it differs, or a comment. Shown is part of a subset that was picked to be rich in hits.

SMILES | Vaccinia mCherry | LASV entry inh | Cycloheximide cs | MARV entry inh | VACV Venus inh | Shiga toxin inh
COc1ccc(/C=N/N=C(\N)c2nonc2N)cc1 | . | . | 15 | . | . | 44*
Cc1nc(N2CCCCC2)nc(N2CCCCC2)c1C=O | -10% | ? | -6 | 14%[46.1 µM] | -7% | -3
Cc1cc(NC(=O)c2ccc(NC(=O)C3CCCO3)cc2)ccc1Br (stereo not given) | . | . | 42* | . | . | 74*
N#C/C(=C\c1ccccc1)C(=O)Nc1nncs1 | -11% | -1% | -1 | 6%[46.1 µM] | -16% | -9
CCc1ccc(NC(=S)Nc2cccc(OC)c2)cc1 | -11% | -1% | 16* | 23% | -7% | 67*
COCCCNC(=O)c1c[nH]c2ccc(S(=O)(=O)N3CCc4ccccc43)cc2c1=O | ? | ? | -1 | ? | ? | -7
Cc1ccc(CNC(=S)NCc2ccncc2)cc1 | -7% | ? | -1 | 4%[14.2 µM] | -8% | 2
COC(=O)c1ccc(COc2ccccc2/C=N/NC(=O)c2cccnc2)cc1 | -19% | -24%[46.1 µM] | 28* | ? | -8% | 25
Cc1nc2ccccn2c1C(=O)NNC(=S)Nc1ccccc1 | ? | 27%[46.1 µM] | 7 | 27%[46.1 µM] | -6% | -1
CCCCc1c(C)nc2cc(-c3ccco3)[nH]n2c1=O | -9% | 22% | 34* | 9% | -24% | 79*
C/C(=N/Nc1nc(C)c(C)s1)c1cccc([N+](=O)[O-])c1 | . | . | 30* | . | . | 30*
COc1ccccc1OCCOCCN1CCCC1 | . | . | 2 | . | . | 14
Cc1ccc(NC(=O)/C(C#N)=N/Nc2ccc(C(=O)O)cc2)c(C)c1 | -2% | 26% | 8 | -3%[46.1 µM] | 6% | 3
CC=CCCN1C=C(C(C)=O)C(c2ccccc2)NC1=O (stereo not given) | . | . | . | -22%[14.2 µM] | . | .
c1cncc(-c2nn[nH]n2)c1 | -15% | 3% | 0 | 7% | -7% | 23
O[C@@H]1COC(Nc2ccc(N=Nc3ccccc3)cc2)C[C@@H]1O (stereo not given in full) | -4% | -24% | 62* | -28% | -19% | 95*
Clc1ccc(SCc2csc(N3CCOCC3)n2)cc1 | -3% | 3% | 33* | -17% | -15% | 54*
CCc1cccc(C)c1NC(=O)CO/N=C(\C)c1cc2ccccc2o1 | -5% | ? | -2 | ? | ? | 19
CCN(C(=O)/C=C/c1ccccc1)C1CCCCC1 | -14% | -9% | 6.9* | 18% | -15% | 36
COc1ccc(C(=O)c2nccc3ccccc23)cc1 | i | 23% | 37* | ? | 3% | 48
COc1ccc(N2CC(C(=O)N[C@@H](C)C(=O)NC3CCCCC3)CC2=O)cc1 (stereo not given in full) | i | -12%[46.1 µM] | -6 | 0%[46.1 µM] | -7% | -9
CCn1cc(Cl)c(C(=O)N2N=C(c3ccc4ccccc4c3)CC2c2ccccc2O)n1 (stereo not given) | -29% | ? | 3 | ? | ? | 7
COc1ccc(NC(=O)c2nc(S(C)(=O)=O)ncc2N(Cc2ccc(C)cc2)Cc2ccco2)cc1Cl | -14% | -15%[46.1 µM] | . | ? | -10% | .
CCOc1ccc(NC(=O)c2cccnc2Cl)c([N+](=O)[O-])c1 | -2% | 2% | 26 | ? | -13% | -5
O=C(Cc1ccc(Br)cc1)Nc1cccc(Cl)c1 | i | -15%[46.1 µM] | 21* | 7%[46.1 µM] | -12% | 22
SMILES | Vaccinia mCherry | LASV entry inh | Cycloheximide cs | MARV entry inh | VACV Venus inh | Shiga toxin inh
Cc1nc(NC(=S)Nc2ccccc2)sc1C | . | . | 43* | . | . | 127*
COc1cc(/C=N/N=C2/NC(=O)C(Cc3ccc(F)cc3)S2)ccc1O (stereo not given) | ? | ? | 34* | ? | -23% | 84*
O=C(N/N=C/c1cccnc1)c1cc(O)c(O)c(O)c1 | -14% | ? | -1 | 3.2µM* | 0% | 2
C/C(N)=C(/C#N)C(=O)CSc1nnc(-c2ccccc2Br)o1 | . | ? | 54* | 6.3µM* | -28% | 126*
Cc1ccc(-c2[nH]n3c(=O)c4c(nc3c2C)CCCC4)cc1 | . | 5% | 3 | 17% | . | -5
Cc1ccc(S(=O)(=O)N(C)/N=C/c2ccc(N(C)C)cc2)cc1 | ? | 1% | 57* | 4%[46.1 µM] | -8% | 70*
COc1ccc(NC(=O)CC2C(=O)N(c3ccccc3)C(=O)N2CCc2cccs2)cc1 (stereo not given) | i | ? | -5 | -9% | -9% | -7
COc1ccc2c(c1)C=C(C(=O)OCc1cccnc1)CO2 | -11% | ? | 12 | 5%[46.1 µM] | -6% | 15
CCOc1ccc2c(O)csc2c1 | . | 8% | 15 | ? | -10% | 17
CCc1cc(C(=O)N2CCCC(C(=O)c3cccc(OC(C)C)c3)C2)n(C)n1 (stereo not given) | -18% | -1%[46.1 µM] | -2 | 0%[46.1 µM] | -7% | 18
COc1ccc(C(=O)c2cn(CC(=O)Nc3ccc4c(c3)OCCO4)c3ccc(OC)cc3c2=O)cc1 | 4% | -9%[46.1 µM] | . | -6%[46.1 µM] | -1% | .
CC[N+](CC)(CC)c1ccc(/C=C/c2ccnc3ccccc23)cc1 | i | . | . | . | i | .
Cc1cc(Cl)ccc1OCC(=O)N1CCN(C)CC1 | . | 12% | -1 | 14% | -9% | -12
COc1ccc(/C=C2\CN(Cc3ccccc3)C/C(=C\c3ccc(OC)cc3OC)C2=O)c(OC)c1 | . | ? | -1 | ? | . | -7
CCCC[C@H](CCC(=O)Nc1ccc(C(=O)OCC)cc1)C(=O)O | . | . | . | 2% | . | .
Nc1c(C(=O)c2ccc(Cl)cc2)sc2nc3c(cc12)CCC3 | -14% | -5% | 32* | ? | -11% | 26
Cc1csc(C(C#N)C(=O)c2cc3ccccc3o2)n1 (stereo not given) | -26% | ? | 25* | ? | -17% | 55*
CCC(=O)Nc1ccc(NC(=O)c2cc3ccccc3o2)cc1 | . | -1% | 70* | 8% | -1% | 83*
O=C(N/N=C/c1coc2ccccc2c1=O)c1cn(-c2ccccc2)nc1-c1ccccc1 | -13% | -1% | 0 | 17% | -20% | -14
O=[N+]([O-])c1cccc(C([O-])=C(C(=S)Nc2cccc3ccccc23)[n+]2ccccc2)c1 | ? | 11%[46.1 µM] | . | ? | -19% | .
COc1ccc(CNC(=O)c2cc3cc(C)ccc3n2C)cc1 | ? | ? | . | ? | 18% | .
Cc1ccc(S(=O)(=O)c2nc(-c3cccs3)oc2N2CCC(C)CC2)cc1 | -24% | -21%[46.1 µM] | . | -18%[46.1 µM] | -7% | .
CCN(CC)CCCNC(=O)c1cc(-c2ccc(Cl)cc2)on1 | . | 0% | 1 | ? | . | 6
COc1ccc(OC)c(Cc2nnc(CCC(=O)N3CCCCC3c3nccs3)o2)c1 (stereo not given) | . | . | 43* | . | . | 87*
COC(=O)[C@@H]1[C@@H](C#N)C2(c3ccccc3-c3ccccc32)N(c2ccc(Cl)cc2)N1C#N | ? | ? | 12* | ? | ? | 47*
SMILES | Vaccinia mCherry | LASV entry inh | Cycloheximide cs | MARV entry inh | VACV Venus inh | Shiga toxin inh
Cc1ccc(NC(=O)CCCc2nnc3n(C)c(=O)c4sccc4n23)cc1F | -14% | ? | . | 18%[46.1 µM] | -10% | .
COc1ccc(C=C2c3ccccc3C(=O)c3ccccc32)cc1O | . | . | 1 | . | . | -6
Cc1ccc(O)c(NC(=O)c2onc(C)c2Cl)c1 | . | . | 30* | -1% | . | 66*
COc1ccc(C(=O)Nc2ccc3c(c2)CCCN3C(=O)c2cccs2)c(OC)c1 | -24% | ? | 12 | . | -22% | -1
O=C(N/N=C/c1ccco1)c1[nH]ncc1Br | . | . | 43* | . | . | 120*
CCc1cc2c(=O)n(Cc3ccco3)c(SCC(=O)NC3CCS(=O)(=O)C3)nc2s1 (stereo not given) | 0% | 5%[46.1 µM] | 16 | 3%[46.1 µM] | 11% | -12
CCN(CC)c1ccc(NC(=O)Nc2ccccc2C(F)(F)F)cc1 | . | ? | 24 | 7% | -14% | 42*
CC(=O)c1ccc(NC(=O)C2=CC(c3ccc(C)cc3)=NS(=O)(=O)N2C)cc1 | -12% | -12%[46.1 µM] | . | ? | -15% | .
